# Measured values: PubChem BioAssay (Tox21)
# Several values for one entry are separate records, joined by “and”; a condition that tells them apart may be missing. Equal entries are not always repeated. Results filed as inconclusive are left out. A call without a number means that no potency is given here. A structure can be active in one record and inactive in another. Activity calls are given as the source filed them. Calls follow the shape of the dose curve; as a rule, active = well fitted cell-killing curve with a large enough effect in the repeat runs; inconclusive = weak or mixed curves, or effect the other way; inactive = no such curve, though single readings can be large or run the other way.
# Test: qHTS assay to identify small molecule antagonists of the peroxisome proliferator-activated receptor gamma (PPARg) signaling pathway - cell viability counter screen (AID 743194); also: nearly all actives have a fitted effect of over 55% in size
# Details: PPARg-bla HEK293H viability, CellTiter-Glo luminescence, 17 h; Potency: co-treated with 50 nM rosiglitazone unless noted; series mostly up to 62.6 µM; activity change, negative = cytotoxicity: at the top concentration
# From the text: U.S. Tox21 Program National Center for Advancing Translational Sciences [NCATS] NIH Chemical Genomics Center [NCGC] U.S. Environmental Protection Agency [EPA] National Institutes of Environmental Health Sciences [NIEHS] National Toxicology Program [NTP] U.S. Food and Drug Administration [FDA] Tox21 Assay Overview: The peroxisome proliferator-activated receptors (PPARs) are lipid-activated transcription factors of the nuclear receptor superfamily with three distinct subtypes namely PPAR alpha, PPAR delta (also called PPAR beta) and PPAR gamma (PPARg). All these subtypes heterodimerize with Retinoid X receptor (RXR) and these heterodimers regulate transcription of various genes. PPAR-gamma receptor (glitazone receptor) is involved in the regulation of glucose and lipid metabolism. To identify the compounds that activate PPAR-gamma signaling, GeneBLAzer PPAR gamma UAS-bla HEK293H cell line (Invitrogen, Carlsbad, CA, USA) containing a beta-lactamase reporter gene under the control of an Upstream Activator Sequence (UAS) was used to screen the Tox21 compound library. The cytotoxicity of the Tox21 compound library against the PPARg-bla cell line was tested in parallel by measuring the cell viability using CellTiter-Glo assay in the same wells.
# Tox21 Assay Protocol Summary: PPARg-bla cells were dispensed at 3000 cells/5uL/well in 1536-well black wall/clear bottom plates using a Multidrop Combi (Thermo Fisher Scientific, Waltham, MA) dispenser. After the assay plates were incubated at 37 C and 5% CO2 for 5 h, 23 nL of compounds dissolved in DMSO, positive controls or DMSO only was transferred to the assay plate by a Pintool station (Kalypsys, San Diego, CA), followed by addition of 1ul Rosiglitazone (50 nM, final concentration in the wells). The assay plates were incubated at 37 C for 17 h, and then 1 uL of LiveBLAzerTM B/G FRET substrate was added using a Bioraptr Flying Reagent Dispenser (FRD) workstation (Beckman Coulter, Indianapolis, IN, USA). The assay plates were incubated at room temperature for 1 h and fluorescence intensity was measured by an Envision plate reader (PerkinElmer, Shelton, CT). For cell viability readout that measures cytotoxicity, 4 ul/well of CellTiter-Glo reagent was added into the assay plates using a Flying Reagent Dispenser. After 30 min incubation at room temperature, the luminescence intensity in the plates was measured using a ViewLux plate reader (PerkinElmer).
# Potency is read from the fitted curve at half-maximal effect.
SMILES,Potency,"activity change, negative = cytotoxicity"
ClC1C(Cl)C(Cl)C(Cl)C(Cl)C1Cl (stereo not given),inactive,–
Brc1ccc(Oc2cc(Br)c(Br)cc2Br)c(Br)c1,–,-5.7% (inactive)
N#Cc1cc(Br)c(O)c(Br)c1,–,-17.4% (inactive)
CCC(C)(c1ccc(O)cc1)c1ccc(O)cc1,–,-3.65% (inactive)
NNC(N)=S,inactive,–
CC(C)C(=O)OCC(C)(C)C(OC(=O)C(C)C)C(C)C (stereo not given),35 µM [setting not given] (active),–
CCC(C)c1ccc(O)cc1 (stereo not given),inactive,–
CCN(CC)C(=O)/C(Cl)=C(\C)OP(=O)(OC)OC,inactive,–
CCC(=O)O[C@H]1CC[C@H]2[C@@H]3CCC4=CC(=O)CC[C@]4(C)[C@H]3CC[C@]12C,49 µM [setting not given] (active) and inactive,–
c1ccc(-c2cccc(-c3ccccc3)c2)cc1,–,-9.62% (inactive)
CC(O)CCO (stereo not given),inactive,–
C[C@]12CCC(=O)C[C@@H]1CC[C@@H]1[C@@H]2CC[C@]2(C)[C@@H](O)CC[C@@H]12,–,-20% [at 62.6 µM] (inactive)
NNC(=S)NN,–,"-0.583% [at 81.1 µM, co-treated with 50 nM rosiglitazone] (inactive)"
Nc1ccc(Cl)c(Cl)c1,inactive,–
OCC(O)CO,inactive,–
C1=Cc2cccc3cccc1c23,inactive,–
Nc1cccnc1,inactive,–
Oc1cc(Cl)ccc1Cl,–,11% (inactive)
O=C(O)C(F)(F)C(F)(F)C(F)(F)C(F)(F)C(F)(F)C(F)(F)C(F)(F)F,inactive,–
CNC(=O)N(C)c1nnc(C(C)(C)C)s1,–,3.76% (inactive)

SMILES,Potency,"activity change, negative = cytotoxicity"
C=C(C)[C@H]1Cc2c(ccc3c2O[C@@H]2COc4cc(OC)c(OC)cc4[C@@H]2C3=O)O1,–,"-47.6% [at 81.1 µM, co-treated with 50 nM rosiglitazone] (inactive)"
Cc1cccc(N)c1N,–,-0.0739% (inactive)
NCc1cccnc1,inactive,–
C=CCc1ccc2c(c1)OCO2,inactive,–
CC1(C)C(C=C(Cl)Cl)C1C(=O)OC(C#N)c1cccc(Oc2ccccc2)c1 (stereo not given),inactive,–
Oc1cc(Cl)ccc1Oc1ccc(Cl)cc1Cl,6.31 µM (active),–
O=P(O)(O)CCCl,–,"9.23% [at 81.1 µM, co-treated with 50 nM rosiglitazone] (inactive)"
CCCCNC(=O)n1c(NC(=O)OC)nc2ccccc21,inactive,–
c1ccc(N=Nc2ccccc2)cc1,–,-3.14% (inactive)
C#CCOS(=O)OC1CCCCC1Oc1ccc(C(C)(C)C)cc1 (stereo not given),2.45 µM (active),–
CC(C)(c1cc(Cl)c(O)c(Cl)c1)c1cc(Cl)c(O)c(Cl)c1,49 µM (active) and 24.5 µM (active),–
O=S(=O)(Oc1ccc(Cl)cc1)c1ccc(Cl)cc1,inactive,–
Nn1cnnc1,inactive,–
CCOP(=S)(OCC)O/N=C(\C#N)c1ccccc1,inactive,–
O=[N+]([O-])c1cccc2ccccc12,inactive,–
CCCCC(CC)COC(=O)Cl (stereo not given),inactive,–
CCCCCCCCC(=O)NCc1ccc(O)c(OC)c1,–,15.3% (inactive)
CCCCCCOC(=O)c1ccccc1C(=O)OCCCCCC,inactive,–
CC(C)=CC1C(C(=O)OCc2coc(Cc3ccccc3)c2)C1(C)C (stereo not given),inactive,–
CCOc1cc(Oc2ccc(C(F)(F)F)cc2Cl)ccc1[N+](=O)[O-],inactive,–
